Assay results taken from PubChem BioAssay (NCATS).
Records with an inconclusive call do not appear. Entries that show only a call come without a potency. Active and inactive are the calls of the source. The call rests on the fitted dose curve; in most records, active means well fitted curve in the direction sought with a large enough effect; inconclusive means small, poorly fitted or top-dose-only effect, or another doubt; inactive means no such curve, though single readings can be large; an effect the other way counts as inactive or inconclusive.

Assays:
[1] = Quantitative High-Throughput drug screen in 47 multiple myeloma cell lines against the NCATS MIPE library collection: KMS12BM_JCRB cell viability assay (AID 1918971); further: nearly all actives have a fitted effect of over 35% in size; further: potency means the concentration at half of the fitted maximal effect
In short: (§1)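 Myeloma cells (500 per well) were exposed to MIPE 4.0 compounds by pin transfer and incubated 48 hours at 37C, 5% CO2. Viability was read as ATP by CellTiter-Glo luminescence, normalised to DMSO (100%) and media-only (0%) wells.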

[2] = Quantitative High-Throughput drug screen in 47 multiple myeloma cell lines against the NCATS MIPE library collection: KMS12PE_JCRB cell viability assay (AID 1918972); further: nearly all actives have a fitted effect of over 30% in size; further: potency means the concentration at half of the fitted maximal effect; on viability: series mostly up to about 46 µM
In short: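 CellTiter-Glo ATP luminescence gave viability after 48 h compound treatment at 37C of 500 multiple myeloma cells per well. Normalisation used DMSO-only wells as 100% and media-only wells as 0% viability; primary qHTS of approved and investigational drugs.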

[3] = Quantitative High-Throughput drug screen in 47 multiple myeloma cell lines against the NCATS MIPE library collection: MMM1_PLB cell viability assay (AID 1918976); further: nearly all actives have a fitted effect of over 35% in size; further: potency means the concentration at half of the fitted maximal effect
Text: PI: Beverly A. Mock Ph.D.
Laboratory of Cancer Biology and Genetics,
Center for Cancer Research, National Cancer Institute,
National Institute of Health, Bethesda, Maryland
Drug resistance and disease progression are common in multiple myeloma (MM) patients, underscoring the need for new therapeutic combinations. […] We hypothesized that effective combinations would reduce MYC expression and enhance p16 activity. […] These preclinical data identify potentially useful drug combinations for evaluation in drug-resistant MM and reveal potential mechanisms of combined drug sensitivity.
Described herein is the primary MIPE qHTS used to cherrypick compounds. Validated compounds were then further tested for potential synergistic activiy.
[1] Peat TJ, Gaikwad SM, Dubois W, Gyabaah-Kessie N, Zhang S, Gorjifard S, Phyo Z, Andres M, Hughitt VK, Simpson RM, Miller MA, Girvin AT, Taylor A, Williams D, D'Antonio N, Zhang Y, Rajagopalan A, Flietner E, Wilson K, Zhang X, Shinn P, Klumpp-Thomas C, McKnight C, Itkin Z, Chen L, Kazandijian D, Zhang J, Michalowski AM, Simmons JK, Keats J, Thomas CJ, Mock BA. Drug combinations identified by high-throughput screening promote cell cycle transition and upregulate Smad pathways in myeloma. Cancer Lett. 2023 Aug 1;568:216284. doi: 10.1016/j.canlet.2023.216284. Epub 2023 Jun 24. PMID: 37356470; PMCID: PMC10408729.
SEQUENCE No. (e.g., 1, 2, 3, etc.); […] (e.g., Cells, Incubation, Reagent, etc.); VALUE and DESCRIPTION.
1; Cells; 5 uL; white, solid bottom 1536-well Greiner assay plate.
2; Compounds; 23 nL; Kalypsis pin tool (Wako USA) equipped with a 1536-well pin head to transfer to the assay plates.
3; Incubation; 48 hours; 37C incubation.
4; Reagent;5uL; CellTiter Glo (Promega).
5; Detector; 425V; Luminescence; Viewlux PerkinElmer. […]
1. […] Briefly, the corresponding myeloma cell lines were screened in 1,536-well plates with 500 cells, 5-uL per well for inhibition of cell viability (assessed by measuring ATP levels with CellTiterGlo). […]
5. Signal was measured as median relative luminescence units on a ViewLux (PerkinElmer) multiplate reader. […]

[4] = Quantitative High-Throughput drug screen in 47 multiple myeloma cell lines against the NCATS MIPE library collection: NCIH929_DSMZ cell viability assay (AID 1918978); further: nearly all actives have a fitted effect of over 35% in size; further: potency means the concentration at half of the fitted maximal effect
In short: (§2)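 ATP-based CellTiter-Glo luminescence after 48 h drug exposure (37 °C, 5% CO2) of 500 myeloma cells per well. DMSO-only wells set 100% viability, media-only wells 0%; MIPE 4.0 library added by pin tool.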

[5] = Quantitative High-Throughput drug screen in 47 multiple myeloma cell lines against the NCATS MIPE library collection: OCIMY1_PLB cell viability assay (AID 1918979); further: series mostly up to about 46 µM; nearly all actives have a fitted effect of over 35% in size
In short: as §2

[6] = Quantitative High-Throughput drug screen in 47 multiple myeloma cell lines against the NCATS MIPE library collection: KMS20_JCRB cell viability assay (AID 1918973); further: nearly all actives have a fitted effect of over 45% in size; further: potency means the concentration at half of the fitted maximal effect
In short: (§3)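 Luminescent ATP measurement with CellTiter-Glo gives viability, scaled between DMSO-only wells (100%) and media-only wells (0%). Cells, 500 per well, faced library compounds for 48 hours at 37C.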

[7] = Quantitative High-Throughput drug screen in 47 multiple myeloma cell lines against the NCATS MIPE library collection: MOLP8_DSMZ cell viability assay (AID 1918977); further: nearly all actives have a fitted effect of over 45% in size; further: potency means the concentration at half of the fitted maximal effect
In short: as §2

[8] = Quantitative High-Throughput drug screen in 47 multiple myeloma cell lines against the NCATS MIPE library collection: MM1S_ATCC cell viability assay (AID 1918980); details: MM1S myeloma viability, CellTiter-Glo ATP luminescence, 48 h; further: potency means the concentration at half of the fitted maximal effect; nearly all actives have a fitted effect of over 45% in size
In short: as §2

[9] = Quantitative High-Throughput drug screen in 47 multiple myeloma cell lines against the NCATS MIPE library collection: KMS21BM_JCRB cell viability assay (AID 1918974); details: ATP luminescence, 48 h; further: potency means the concentration at half of the fitted maximal effect
In short: as §3

[10] = Quantitative High-Throughput drug screen in 47 multiple myeloma cell lines against the NCATS MIPE library collection: KMS26_JCRB cell viability assay (AID 1918975); details: KMS26 myeloma cells viability, CellTiter-Glo ATP, 48 h; further: potency means the concentration at half of the fitted maximal effect; nearly all actives have a fitted effect of over 45% in size
In short: as §1

Question: What does the source list for `COC(=O)C1=CCCN(C)C1`?
Answer: Potency [1]: inactive; Potency [2]: inactive; Potency [3]: 1050 nM (active); Potency [4]: inactive; outcome [5]: inactive

Question: With `COc1ccc(C(=O)N2CCCC2=O)cc1` as the compound, how does the Potency [1] read?
Answer: inactive

Question: And the Potency [2]?
Answer: inactive

Question: What about the Potency [6] of the same compound?
Answer: inactive

Question: And the Potency [7]?
Answer: inactive

Question: What about the Potency [8] of the same compound?
Answer: 296 nM (active)

Question: Which Potency [1] does the source give for `C[C@@H]1C[C@@H]([C@H](O)CC2CC(=O)NC(=O)C2)C(=O)[C@@H](C)C1` here?
Answer: 209 nM (active)

Question: And the Potency [2]?
Answer: 418 nM (active)

Question: And the Potency [6]?
Answer: 1660 nM (active)

Question: What about the Potency [9] of the same compound?
Answer: 526 nM (active)

Question: What about the Potency [10] of the same compound?
Answer: 132 nM (active)

Question: What about the Potency [3] of the same compound?
Answer: 662 nM (active)

Question: And the Potency [7]?
Answer: 296 nM (active)

Question: And the Potency [4]?
Answer: 1870 nM (active)

Question: What about the Potency [8] of the same compound?
Answer: 4180 nM (active)

Question: For `O=C(O)c1nn(Cc2ccc(Cl)cc2Cl)c2ccccc12`, which Potency [2] is on record?
Answer: inactive

Question: And the Potency [3]?
Answer: inactive

Question: And the Potency [7]?
Answer: inactive

Question: What about the Potency [4] of the same compound?
Answer: inactive
